Compounds without any hit were thinned out: in the full panel of roughly 79,000, 15% have a hit. The source made the active and inactive calls. Rule as the data show it: active = growth inhibition above about 70%; inactive = the rest.
Assays:
[1] = NCI Yeast Anticancer Drug Screen. Data for the rad52 strain (AID 147);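 also: 0% = growth of vehicle-treated control cultures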; conditions: S. cerevisiae rad52 mutant growth inhibition, hits give high values
Summary of the method: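 Yeast strain carrying a DNA damage repair alteration was exposed to test compounds. Growth inhibition was measured relative to vehicle-treated controls.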

[2] = NCI Yeast Anticancer Drug Screen. Data for the wt1 strain (AID 149);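 also: 0% = growth of vehicle-treated wt1 cultures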; conditions: S. cerevisiae wt1 strain (SPY 50644) growth inhibition, hits give high values
Summary of the method: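 Yeast wt1 strain exposed to compounds; growth inhibition measured relative to vehicle-treated controls.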

[3] = NCI Yeast Anticancer Drug Screen. Data for the rad50EPP+ strain (AID 151);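 also: 0% = growth of vehicle-treated control cultures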; conditions: S. cerevisiae rad50 mutant strain, hits give high values
Summary of the method: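 Yeast strain carrying rad50 alteration (rad50EPP+) exposed to compounds; growth inhibition measured relative to vehicle-treated controls.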

[4] = NCI Yeast Anticancer Drug Screen. Data for the rad50 strain (AID 155);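 also: 0% = growth of vehicle-only cultures of the same strain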; conditions: S. cerevisiae rad50 strain growth inhibition, hits give high values
Summary of the method: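 Yeast carrying a defined DNA repair defect were exposed to test compounds, and growth was compared with vehicle-treated controls to give percent inhibition.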

[5] = NCI Yeast Anticancer Drug Screen. Data for the mec2-1 strain (AID 157); conditions: S. cerevisiae mec2-1 strain, hits give high values
Summary of the method: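 mec2-1 yeast strain, carrying an alteration in DNA damage repair or cell cycle control, was exposed to compounds; growth inhibition was measured relative to vehicle-treated controls.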

[6] = NCI Yeast Anticancer Drug Screen. Data for the rad14 strain (AID 159);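 also: 0% = growth of vehicle-treated control cultures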; conditions: S. cerevisiae rad14 strain growth inhibition, hits give high values
Summary of the method: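 Yeast cells carrying a defined DNA-repair defect were exposed to compounds, and growth inhibition was calculated relative to vehicle-treated control cultures.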

[7] = NCI Yeast Anticancer Drug Screen. Data for the sgs1 mgt1 strain (AID 161);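 also: 0% = growth of cultures given vehicle only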; conditions: S. cerevisiae sgs1 mgt1 strain, hits give high values
Summary of the method: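 This yeast growth screen uses a strain with defined DNA-repair lesions; compound-treated growth is compared with vehicle-treated growth.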

[8] = NCI Yeast Anticancer Drug Screen. Data for the CLN2oe strain (AID 163);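 also: 0% = growth of vehicle-only control cultures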; conditions: S. cerevisiae CLN2oe strain, hits give high values
Summary of the method: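 Yeast cells carrying a defined cell-cycle control alteration were exposed to test compounds. Growth inhibition was scored against vehicle-treated control cultures.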

[9] = NCI Yeast Anticancer Drug Screen. Data for the cln2 rad14 strain (AID 165);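 also: 0% = growth equal to vehicle treated cultures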; conditions: S. cerevisiae cln2 rad14 strain, hits give high values
Summary of the method: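 Yeast carrying cln2 and rad14 alterations (cell cycle control and DNA damage repair) were exposed to compounds. Growth inhibition was measured against vehicle-treated controls.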

[10] = NCI Yeast Anticancer Drug Screen. Data for the bub3 strain (AID 167); conditions: S. cerevisiae bub3 mutant strain, hits give high values
Summary of the method: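 Compounds were applied to a genetically altered yeast strain carrying a cell-cycle control defect. Growth inhibition was scored against vehicle-treated controls.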

[11] = NCI Yeast Anticancer Drug Screen. Data for the wt2 strain (AID 169);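 also: 0% = growth of vehicle-treated yeast cultures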; conditions: S. cerevisiae wt2 strain growth inhibition, hits give high values
Summary of the method: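 Yeast cells were exposed to test compounds, and growth inhibition was measured relative to vehicle-treated controls.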

[12] = NCI Yeast Anticancer Drug Screen. Data for the sgs1 strain (AID 173);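 also: 0% = growth of vehicle-only control cultures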; conditions: S. cerevisiae sgs1 mutant, hits give high values
Summary of the method: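 Yeast mutant strains carrying defined defects in DNA damage repair or cell cycle control were exposed to test compounds. Growth inhibition was scored against vehicle-treated controls.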

[13] = NCI Yeast Anticancer Drug Screen. Data for the mlh1 rad18 strain (AID 175); conditions: S. cerevisiae mlh1 rad18 strain growth inhibition, hits give high values
Summary of the method: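 Growth inhibition of the yeast strain was measured after compound exposure and expressed relative to vehicle-treated controls. The strain carries defined defects in DNA damage repair.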

[14] = NCI Yeast Anticancer Drug Screen. Data for the rad18 strain (AID 177); conditions: S. cerevisiae rad18 mutant growth inhibition, hits give high values
Summary of the method: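 Yeast carrying a defined DNA damage repair alteration were exposed to compounds. Growth inhibition was expressed relative to vehicle-treated controls.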

[15] = at 5.0 µM (retest, dose inferred, filed as 0.5)
[16] = at 50.0 µM (retest, dose inferred, filed as 5.0)

Measured: growth inhibition

COc1ccc(S(=O)(=O)N/N=C\c2cc([N+](=O)[O-])cc(I)c2O)c(OC)c1OC
active: [1]; at 100.0 µM 94% | [4]; [16] 72% | [4]; at 50.0 µM 92.9% | [4]; at 100.0 µM 95% | [5]; [16] 76% | [5]; at 50.0 µM 73% | [5]; at 100.0 µM 83% | [6]; at 100.0 µM 96% | [7]; [16] 74% | [7]; at 50.0 µM 88.3% | [8]; at 100.0 µM 93% | [10]; at 100.0 µM 86% | [11]; at 100.0 µM 93% | [12]; at 100.0 µM 97% | [13]; [16] 73% | [13]; at 50.0 µM 85.5% | [14]; at 100.0 µM 93%
inactive: [1]; at 1.2 µM 0% | [1]; at 3.7 µM 9% | [1]; at 11.0 µM 20% | [1]; at 33.0 µM 42% | [2]; at 1.2 µM -7% | [2]; at 3.7 µM -8% | [2]; at 11.0 µM -8% | [2]; at 33.0 µM 9% | [2]; at 100.0 µM 49% | [3]; at 1.2 µM -5% | [3]; at 3.7 µM -6% | [3]; at 11.0 µM -5% | [3]; at 33.0 µM 17% | [3]; at 100.0 µM 63% | [4]; at 1.2 µM -7% | [4]; at 3.7 µM -7% | [4]; [15] 10% | [4]; at 11.0 µM 23% | [4]; at 33.0 µM 64% | [5]; at 1.2 µM -2% | [5]; at 3.7 µM -6% | [5]; [15] 14% | [5]; at 11.0 µM -7% | [5]; at 33.0 µM 15% | [6]; at 1.2 µM -3% | [6]; at 3.7 µM 4% | [6]; at 11.0 µM 13% | [6]; at 33.0 µM 39% | [7]; [15] 13% | [8]; at 1.2 µM -6% | [8]; at 3.7 µM -10% | [8]; at 11.0 µM -8% | [8]; at 33.0 µM 18% | [9]; [15] -8% | [9]; [16] 46% | [9]; at 50.0 µM 11.1% | [10]; at 1.2 µM -13% | [10]; at 3.7 µM -15% | [10]; [15] 1% | [10]; at 11.0 µM -5% | [10]; at 33.0 µM 15% | [10]; [16] 68% | [10]; at 50.0 µM 25.8% | [11]; at 1.2 µM -7% | [11]; at 3.7 µM -7% | [11]; at 11.0 µM -6% | [11]; at 33.0 µM 15% | [12]; at 1.2 µM -5% | [12]; at 3.7 µM -8% | [12]; at 11.0 µM 9% | [12]; at 33.0 µM 45% | [13]; [15] 15% | [14]; at 1.2 µM -1% | [14]; at 3.7 µM 0% | [14]; at 11.0 µM 13% | [14]; at 33.0 µM 37%

CN(NC(=O)/C(=C/c1ccc(O)cc1)NC(=O)c1ccccc1)c1ccnc2cc(Cl)ccc12
inactive: [1]; at 1.2 µM 2% | [1]; at 3.7 µM 9% | [1]; at 11.0 µM 35% | [1]; at 33.0 µM 60% | [2]; at 1.2 µM 3% | [2]; at 3.7 µM 4% | [2]; at 11.0 µM 11% | [2]; at 33.0 µM 40% | [2]; at 100.0 µM 69% | [3]; at 1.2 µM -2% | [3]; at 3.7 µM 3% | [3]; at 11.0 µM 14% | [3]; at 33.0 µM 34% | [3]; at 100.0 µM 42% | [4]; at 1.2 µM -2% | [4]; at 3.7 µM -4% | [4]; [15] 6% | [4]; at 11.0 µM 15% | [4]; at 33.0 µM 68% | [4]; [16] 20% | [5]; at 1.2 µM 1% | [5]; at 3.7 µM 4% | [5]; [15] 15% | [5]; at 11.0 µM 12% | [5]; at 33.0 µM 44% | [5]; [16] 2% | [5]; at 50.0 µM 46.9% | [6]; at 1.2 µM 0% | [6]; at 3.7 µM 2% | [6]; at 11.0 µM 13% | [6]; at 33.0 µM 38% | [6]; at 100.0 µM 60% | [7]; [15] 9% | [7]; [16] 9% | [7]; at 50.0 µM 51.1% | [8]; at 1.2 µM 6% | [8]; at 3.7 µM 3% | [8]; at 11.0 µM 13% | [8]; at 33.0 µM 39% | [8]; at 100.0 µM 65% | [9]; [15] -3% | [9]; [16] 2% | [9]; at 50.0 µM -2.45% | [10]; at 1.2 µM -1% | [10]; at 3.7 µM 4% | [10]; [15] 21% | [10]; at 11.0 µM 16% | [10]; at 33.0 µM 43% | [10]; [16] 65% | [10]; at 50.0 µM 55.1% | [10]; at 100.0 µM 68% | [11]; at 1.2 µM -3% | [11]; at 3.7 µM -1% | [11]; at 11.0 µM 11% | [11]; at 33.0 µM 47% | [12]; at 1.2 µM 2% | [12]; at 3.7 µM 4% | [12]; at 11.0 µM 14% | [12]; at 33.0 µM 67% | [13]; [15] 1% | [13]; [16] 2% | [14]; at 1.2 µM 1% | [14]; at 3.7 µM 7% | [14]; at 11.0 µM 45%
active: [1]; at 100.0 µM 79% | [4]; at 50.0 µM 80.1% | [4]; at 100.0 µM 81% | [5]; at 100.0 µM 72% | [11]; at 100.0 µM 70% | [12]; at 100.0 µM 83% | [13]; at 50.0 µM 80.3% | [14]; at 33.0 µM 78% | [14]; at 100.0 µM 87%

COc1cccc(C(c2cc3c(cc2O)OCO3)N2CCOCC2)c1OC (stereo unspecified)
active: [5]; at 50.0 µM 83.8% | [7]; [16] 79%
inactive: [1]; at 1.2 µM -2% | [1]; at 3.7 µM 2% | [1]; at 11.0 µM 4% | [1]; at 33.0 µM 23% | [1]; at 100.0 µM 28% | [2]; at 1.2 µM -2% | [2]; at 3.7 µM -2% | [2]; at 11.0 µM -2% | [2]; at 33.0 µM 0% | [2]; at 100.0 µM 3% | [3]; at 1.2 µM -6% | [3]; at 3.7 µM -7% | [3]; at 11.0 µM 0% | [3]; at 33.0 µM 11% | [3]; at 100.0 µM 56% | [4]; at 1.2 µM -1% | [4]; at 3.7 µM 2% | [4]; [15] -3% | [4]; at 11.0 µM 1% | [4]; at 33.0 µM 14% | [4]; [16] 48% | [4]; at 50.0 µM 42.1% | [4]; at 100.0 µM 46% | [5]; at 1.2 µM -1% | [5]; at 3.7 µM -1% | [5]; [15] -1% | [5]; at 11.0 µM -2% | [5]; at 33.0 µM -2% | [5]; [16] -9% | [5]; at 100.0 µM 37% | [6]; at 1.2 µM 0% | [6]; at 3.7 µM 4% | [6]; at 11.0 µM 7% | [6]; at 33.0 µM 10% | [6]; at 100.0 µM 21% | [7]; [15] 7% | [7]; at 50.0 µM 42.5% | [8]; at 1.2 µM -4% | [8]; at 3.7 µM -3% | [8]; at 11.0 µM -4% | [8]; at 33.0 µM 5% | [8]; at 100.0 µM 19% | [9]; [15] 1% | [9]; [16] 3% | [9]; at 50.0 µM -30.1% | [10]; at 1.2 µM -4% | [10]; at 3.7 µM -4% | [10]; [15] -13% | [10]; at 11.0 µM -9% | [10]; at 33.0 µM 4% | [10]; [16] 56% | [10]; at 50.0 µM 45% | [10]; at 100.0 µM 11% | [11]; at 1.2 µM -3% | [11]; at 3.7 µM -6% | [11]; at 11.0 µM 5% | [11]; at 33.0 µM 0% | [11]; at 100.0 µM -3%

From PubChem BioAssay (NCI)
